10 molecules from PubChem BioAssay (NCI) can be followed below.

Test systems include SR leukemia; RPMI-8226 leukemia; OVCAR-8 ovarian; OVCAR-5 ovarian; OVCAR-4 ovarian; SK-OV-3 ovarian; IGROV1 ovarian; OVCAR-3 ovarian; HS 578T breast; NCI/ADR-RES ovarian.
What all share (test): NCI-60 one-dose screen, 48 h (100 = growth as untreated, 0 = no growth, -100 = all killed)
What all share (settings): 10 µM unless noted

SMILES strings stand for the structures. Several values for one entry are separate records, joined by “and”; a condition that tells them apart may be missing. Equal entries are not always repeated. Compounds without any hit were thinned out: in the full panel of roughly 83,000, 20% have a hit.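 Each cell line was grown in a 96-well plate and treated with one concentration of compound for 48 hours. Values below 10 were considered active.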 Activity calls are given as the source filed them.

As for `CCOc1ccc(Nc2c3ccccc3nc3ccccc23)cc1`, the growth with SR leukemia was 81.6% (inactive) and 7.88% (active) and -40.6% (active); with RPMI-8226 leukemia, 81.3% (inactive) and 18% (inactive) and -19.7% (active); with OVCAR-8 ovarian, 83.6% (inactive) and 22.9% (inactive) and 36.9% (inactive); in the assay on OVCAR-5 ovarian it was 90.8% (inactive) and 29.4% (inactive) and 47.8% (inactive); with OVCAR-4 ovarian it was 90.9% (inactive) and 36.4% (inactive) and 37.9% (inactive); in the assay with SK-OV-3 ovarian it was 96.6% (inactive) and 30.7% (inactive) and 40.5% (inactive). For the same molecule, the growth with IGROV1 ovarian is 92.1% (inactive) and 20.4% (inactive) and 16.5% (inactive); in the assay with OVCAR-3 ovarian it was 96.5% (inactive) and 17.9% (inactive) and 35.1% (inactive); in the assay on HS 578T breast, 88.5% (inactive) and 60.2% (inactive) and 61.7% (inactive); in the assay on NCI/ADR-RES ovarian, 82.8% (inactive) and 22.6% (inactive) and 16.8% (inactive).

For `O=C(O)CN(CCN(CC(=O)O)CC(=O)O)CCN(CC(=O)O)CC(=O)O`, the growth in the assay on SR leukemia is -21% (active) and 105% (inactive) and 101% (inactive); in the assay with RPMI-8226 leukemia, 14.4% (inactive) and 102% (inactive) and 101% (inactive); with OVCAR-8 ovarian it was -15.6% (active) and 97.9% (inactive) and 99.4% (inactive); in the assay on OVCAR-5 ovarian it was 89.8% (inactive) and 109% (inactive); with OVCAR-4 ovarian, 20.2% (inactive) and 105% (inactive) and 100% (inactive); in the assay with SK-OV-3 ovarian, 0.709% (active) and 105% (inactive) and 108% (inactive). Further, the growth with IGROV1 ovarian is 15% (inactive); with OVCAR-3 ovarian, -17.3% (active) and 110% (inactive) and 108% (inactive); with HS 578T breast it was 7.28% (active) and 134% (inactive); in the assay on NCI/ADR-RES ovarian it was -37.7% (active) and 110% (inactive) and 113% (inactive).

With `COC(=O)c1nc(N)nc(C(=O)OC)c1C(=O)c1ccc(OC)cc1`, the growth in the assay on SR leukemia is 90.2% (inactive) and 22.8% (inactive); in the assay with RPMI-8226 leukemia, 107% (inactive) and 32.6% (inactive); in the assay with OVCAR-8 ovarian, 105% (inactive) and 55.1% (inactive); in the assay with OVCAR-5 ovarian, 121% (inactive) and 87.5% (inactive); in the assay with OVCAR-4 ovarian it was 105% (inactive) and 37.6% (inactive); in the assay with SK-OV-3 ovarian it was 106% (inactive) and 83.3% (inactive). In addition, the growth in the assay with IGROV1 ovarian is 106% (inactive) and 66.6% (inactive); in the assay with OVCAR-3 ovarian it was 117% (inactive) and 70.1% (inactive); in the assay with HS 578T breast it was 105% (inactive) and 81.2% (inactive); in the assay on NCI/ADR-RES ovarian it was 105% (inactive) and 37.4% (inactive).

As to `C/C(=N\NC(=O)c1ccncc1)c1ccccc1O`, the growth with SR leukemia was 17.7% (inactive) and 16% (inactive); with RPMI-8226 leukemia, 38.2% (inactive); in the assay on OVCAR-8 ovarian, 37.1% (inactive) and 10.9% (inactive); in the assay with OVCAR-5 ovarian, 48.2% (inactive) and 51% (inactive); in the assay with OVCAR-4 ovarian, 20% (inactive) and 22.5% (inactive); with SK-OV-3 ovarian, 45.6% (inactive) and 38.4% (inactive). Besides, the growth with IGROV1 ovarian was 32.1% (inactive) and 19.1% (inactive); in the assay on OVCAR-3 ovarian it was 20.3% (inactive) and 12.6% (inactive); in the assay on HS 578T breast, 76.1% (inactive); with NCI/ADR-RES ovarian, 18% (inactive) and 16.9% (inactive).

`CN(C)c1ccc(C(Cc2ccc3ccccc3n2)Cc2ccc3ccccc3n2)cc1`: the growth is 39.5% (inactive) and 71% (inactive) in the assay with SR leukemia; 25.4% (inactive) and 51.4% (inactive) in the assay with RPMI-8226 leukemia; 46.5% (inactive) and 91.9% (inactive) in the assay with OVCAR-8 ovarian; 58.7% (inactive) and 88.9% (inactive) in the assay on OVCAR-5 ovarian; 45.5% (inactive) and 79.8% (inactive) in the assay on OVCAR-4 ovarian; 77.5% (inactive) and 99.6% (inactive) in the assay on SK-OV-3 ovarian. In addition, the growth was 36% (inactive) and 90.3% (inactive) with IGROV1 ovarian; 55.2% (inactive) and 79.8% (inactive) in the assay on OVCAR-3 ovarian; 70% (inactive) and 93% (inactive) in the assay with HS 578T breast; 37.5% (inactive) and 76.3% (inactive) with NCI/ADR-RES ovarian.

For the molecule `C#CCN(C)Cc1ccccc1`, the growth in the assay with SR leukemia is 108% (inactive) and 101% (inactive); with RPMI-8226 leukemia it was 98.2% (inactive) and 107% (inactive); with OVCAR-8 ovarian, 101% (inactive) and 98% (inactive); in the assay with OVCAR-5 ovarian, 116% (inactive); in the assay on OVCAR-4 ovarian it was 112% (inactive) and 114% (inactive); with SK-OV-3 ovarian, 104% (inactive) and 103% (inactive). For the same molecule, the growth in the assay on IGROV1 ovarian was 103% (inactive) and 120% (inactive); in the assay with OVCAR-3 ovarian it was 111% (inactive) and 104% (inactive); in the assay with HS 578T breast, 119% (inactive) and 96.1% (inactive); in the assay on NCI/ADR-RES ovarian, 101% (inactive) and 102% (inactive).

Regarding `Nc1ccc2[nH]c(-c3ccccc3)cc(=O)c2c1`, the growth with SR leukemia is 4.32% (active); with RPMI-8226 leukemia, 86.1% (inactive); with OVCAR-8 ovarian, 97.4% (inactive); in the assay with OVCAR-5 ovarian it was 94.8% (inactive); in the assay with OVCAR-4 ovarian, 111% (inactive); in the assay with SK-OV-3 ovarian, 98.1% (inactive). In addition, the growth is 95.5% (inactive) in the assay on IGROV1 ovarian, 64.3% (inactive) in the assay with OVCAR-3 ovarian, 107% (inactive) in the assay on HS 578T breast and 70.5% (inactive) with NCI/ADR-RES ovarian.

On to `CN1CCN(c2ccc3nc(-c4c(N)c5c(F)cccc5[nH]c4=O)[nH]c3c2)CC1`, for which the growth is -11.8% (active) and 1.99% (active) in the assay on SR leukemia; 47.5% (inactive) and 53.7% (inactive) in the assay on RPMI-8226 leukemia; 35.4% (inactive) and 28.2% (inactive) in the assay with OVCAR-8 ovarian; 56.1% (inactive) and 61.3% (inactive) with OVCAR-5 ovarian; 64.7% (inactive) and 53.9% (inactive) with OVCAR-4 ovarian; 1.69% (active) and 24.6% (inactive) in the assay with SK-OV-3 ovarian. For the same molecule, the growth in the assay with IGROV1 ovarian is 13.9% (inactive) and 13.5% (inactive); with OVCAR-3 ovarian it was 53.5% (inactive) and 48.2% (inactive); in the assay on HS 578T breast, 2.57% (active); in the assay on NCI/ADR-RES ovarian, 41% (inactive) and 47% (inactive).

For the molecule `CC1=C(/C=C/C(C)=C/C=C/C(C)=C/C(=O)O)C(C)(C)CCC1`, the growth was 68.5% (inactive) and 87.1% (inactive) and 68.1% (inactive) in the assay with SR leukemia; 31.4% (inactive) and 4.62% (active) and 31.1% (inactive) with RPMI-8226 leukemia; 87% (inactive) and 89.2% (inactive) in the assay with OVCAR-8 ovarian; 120% (inactive) and 110% (inactive) with OVCAR-5 ovarian; 86.9% (inactive) and 92% (inactive) and 85% (inactive) in the assay with OVCAR-4 ovarian; 72% (inactive) and 90.2% (inactive) and 101% (inactive) in the assay on SK-OV-3 ovarian. For the same molecule, the growth was 99.5% (inactive) and 96% (inactive) and 75.9% (inactive) in the assay on IGROV1 ovarian; 88.2% (inactive) and 95% (inactive) and 107% (inactive) with OVCAR-3 ovarian; 77.1% (inactive) and 97.4% (inactive) and 75.8% (inactive) in the assay with HS 578T breast; 90.9% (inactive) and 95% (inactive) with NCI/ADR-RES ovarian.

As to `Cc1cccc(/C=C\C(=O)c2ccccc2)c1`, the growth in the assay on SR leukemia is 42.8% (inactive) and -0.91% (active); with RPMI-8226 leukemia it was 26% (inactive); in the assay on OVCAR-8 ovarian, 93.9% (inactive) and 101% (inactive); in the assay on OVCAR-5 ovarian, 104% (inactive) and 103% (inactive); with OVCAR-4 ovarian, 93.3% (inactive) and 113% (inactive); in the assay with SK-OV-3 ovarian it was 101% (inactive). The growth in the assay with IGROV1 ovarian was 91.6% (inactive); with OVCAR-3 ovarian, 98.8% (inactive) and 101% (inactive); in the assay with HS 578T breast it was 112% (inactive) and 104% (inactive); in the assay with NCI/ADR-RES ovarian, 97% (inactive) and 101% (inactive).
